An excerpt weighted towards active compounds, which were near 19% of everything screened.
SW480 rereplic: A quantitative high throughput screen for small molecules that induce DNA re-replication in SW480 colon adenocarcinoma cells; SW480 DNA re-replication, Hoechst DNA content imaging, 48 h; Potency, µM (titrated, usually from 46.1 µM), for the others: top-dose re-replication activation, usual class: activators; 340,000 compounds, 1.8% hits; also: potency is read from the fitted curve at half-maximal effect; % of control where 0% means no effect; nearly all actives have a fitted effect of over 55% in size
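Cells (250 per well) received 23 nL compound or DMSO by pin tool and were kept 48 hr at 37 C, 5% CO2. Nuclei were then stained with Hoechst for 40 min and scanned for DNA content.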
DT40 TDP1 no CPT: qHTS for Inhibitors of human tyrosyl-DNA phosphodiesterase 1 (TDP1): qHTS in cells in absence of CPT; DT40 Tdp1-/- hTDP1 cells, no CPT, ATP luminescence, 48 h; Potency, µM (highest dose often 46.2 µM), without a hit: top-dose activity change, negative = growth inhibition, actives largely listed as inhibitors; 420,000 compounds, 15% hits; AID 686978, 2013; also: potency is read from the fitted curve at half-maximal effect; % is scaled to controls: 0 for no effect and ±100 for the full control effect; nearly all actives have a fitted effect of over 55% in size
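Compound effects on proliferation are scored in DT40 Tdp1-/-;hTDP1 cells in the absence of CPT. ATP levels (CellTiter-Glo luminescence) are recorded after a ≥48 hr, 37 °C incubation.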
TDP1 cell CPT: qHTS for Inhibitors of human tyrosyl-DNA phosphodiesterase 1 (TDP1): qHTS in cells in presence of CPT; 420,000 compounds, 12% hits; Potency, µM (highest dose often 46.2 µM), without a hit: at the highest dose activity change, negative = growth inhibition, most hits filed as inhibitors; chicken DT40 Tdp1-/-;hTDP1 cells + 20 nM CPT, ATP luminescence, 48 h; also: potency is read from the fitted curve at half-maximal effect; % is scaled to controls: 0 for no effect and ±100 for the full control effect; nearly all actives have a fitted effect of over 55% in size
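Chicken DT40 Tdp1-/- cells complemented with human TDP1, 400 cells/well, exposed to compounds plus 20 nM camptothecin for at least 48 h at 37 C; viability read as ATP content by CellTiter-Glo luminescence.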
IL-1B inflam inh: qHTS for Inhibitors of Inflammasome Signaling: IL-1-beta AlphaLISA Primary Screen | THP-1 LPS/ATP IL-1B secretion, AlphaLISA, 16 h; stronger effect = lower value | activity change, % at 57.5 µM | 360,000 compounds, 4.7% hits | AID 743279, 2014; in the data active = activity change below about -50%; inconclusive = mostly about -30% to -49%; also: % is scaled to controls: 0 for no effect and ±100 for the full control effect
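THP-1 cells pretreated 1 hr with compounds (up to 57.5 uM final), then stimulated with LPS (250 ng/mL final) plus ATP (1.25 mM final); secreted IL-1B measured by AlphaLISA after 16 hr, decreased signal indicating inhibition.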
MCF10A rerep: A quantitative high throughput screen for small molecules that induce DNA re-replication in MCF 10a normal breast cells. MCF 10A DNA re-replication, Hoechst nuclear intensity, 48 h. Potency, µM (top dose mostly 46.1 µM), for the others: at the top dose activity, positive = re-replication, hits mostly activators. 350,000 compounds, 2.9% hits. AID 624296, 2012; also: potency is read from the fitted curve at half-maximal effect; % of control where 0% means no effect; nearly all actives have a fitted effect of over 50% in size
Chronic BCR inh: qHTS Assay to Find Inhibitors of Chronic Active B-Cell Receptor Signaling | AID 493014, 2011 | Potency, µM (top dose mostly 46.1 µM), without a hit: top-dose activity change, negative = inhibition, hits mostly inhibitors | 340,000 compounds, 0.05% hits | ABC-DLBCL IkBa-CBG/CBR reporter, luminescence ratio, 4 h; active = well fitted inhibition curve with a large enough effect in the signal ratio, with a control signal flat, not every such curve was filed as active; inconclusive = small, poorly fitted or top-dose-only effect, or effect the other way, or a change in a side signal; the % refers to the signal ratio;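 also: potency is read from the fitted curve at half-maximal effect; plate controls were basal doxycycline-induced cells for no effect and cells given 10 µM MG132 for full effect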
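Doxycycline induced both beetle luciferases in TMD8 lymphoma cells; IKK-driven degradation limits the IkappaBalpha-fused green signal, while red luminescence normalises for cell number and nonspecific effects. Compounds tested up to 46 uM, 4 hrs.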
Starred values were filed as active, the others as inactive; i = inactive; ? = inconclusive; . = not tested or not shown; [ ] = dose if it differs, or a comment. Unless noted, calls follow the shape of the dose curve; as a rule, active = well fitted curve in the direction sought with a large enough effect; inconclusive = small, poorly fitted or top-dose-only effect, or another doubt; inactive = no such curve, though single readings can be large; an effect the other way counts as inactive or inconclusive.

SMILES	SW480 rereplic	DT40 TDP1 no CPT	TDP1 cell CPT	IL-1B inflam inh	MCF10A rerep	Chronic BCR inh
COc1ccc(NC(=O)c2cc(-c3ccc(F)cc3OC)n[nH]2)cc1OC	.	?	?	-26	.	.
N#C/C(=C/c1ccc(N2CCOCC2)o1)c1ccc(Cl)cc1	-8%	15µM*	?	-78*	-7%	?
Cc1nnc(Sc2cc(NCCCO)c([N+](=O)[O-])c3nonc23)s1	-3%	2.1µM*	1.5µM*	-105*	19%	?
CCN1C(=O)[C@H]2[C@@H](c3ccc(-c4ccc(F)cc4)c(OC)c3)N3CCCC[C@@]3(C(=O)OC)[C@H]2C1=O	27%	16µM*	23µM*	-74*	?	?
COc1cc(CCC(=O)OCC(=O)Nc2ccc(C)cc2Cl)cc(OC)c1OC	-19%	11%	18%	-4	-14%	0%
CCOC(=O)CC(=O)CSc1nc(-c2ccc3c(c2)OCO3)cc(C(F)(F)F)c1C#N	?	-15%	-8%	64	6.3µM*	4%
Cc1cccc(-c2nnc(SC(C)C(=O)N3CCOCC3)o2)c1 (stereo unspecified)	1%	3%	3%	9	-1%	2%
COc1ccc(C2C(C#N)=C(C)NC3=C2C(=O)CC(C)(C)C3)cc1 (stereo unspecified)	-4%	-14%	-29%	4	2%	6%
Cc1nc2ccc(S(=O)(=O)N(CC(=O)Nc3cccc(C)c3C)Cc3ccccc3)cc2s1	.	?	-18%	.	.	.
COc1ccc(Cc2nnc(SCC(=O)c3ccc(OC)cc3)o2)cc1	-20%	?	?	?	6.5µM*	-8%
CC[C@@]1(c2ccccc2)C(=O)N(C(=O)OC)N1C(=O)OC	4%	?	8.2µM*	?	?	1%
O=C(NCc1ccccc1)c1cccc(NC(=O)C2CCCC2)c1	0%	-40%	?	-8	?	.
CCN(c1ccccc1)S(=O)(=O)c1ccc(N2CCN(c3ccc(OC)cc3)CC2)nc1	-15%	?	12µM*	-10	-5%	2%
O=C(Nc1ccc(-c2cn3ccsc3n2)cc1)C1COc2ccccc2O1 (stereo unspecified)	1%	?	21µM*	-3	?	3%
Cc1ccc(CNC(=O)c2ccc3c(c2)S(=O)(=O)c2ccccc2C3=O)o1	-2%	16µM*	?	-25	5%	.
CN(NS(=O)(=O)c1ccccc1)C(=O)c1ccccc1	-5%	12%	11%	-1	-10%	.
COC(=O)CN1C(=O)C(O)(c2c(C)[nH]c3ccccc23)c2ccccc21 (stereo unspecified)	.	?	?	.	.	6%
O=C(/C=C/c1ccnc2ccccc12)c1cccs1	?	13µM*	4.6µM*	-118*	9.2µM*	?
COc1ccc2cc(CNC3CCS(=O)(=O)C3)c(-c3ccc(OC)c(OC)c3)nc2c1 (stereo unspecified)	.	-4%	4%[9.04 µM]	.	.	.
CCCCCc1ccc(OCCCC[n+]2ccccc2)c(CCCCC)c1	?	2.6µM*	2.6µM*	-93*	23µM*	?
CCc1cccc(C)c1NC(=O)C(C)Sc1nc2c(c(=O)[nH]1)CCCC2 (stereo unspecified)	.	?	-10%	.	.	.
CCOC(=O)c1c(C)oc2ncnc(N3CCN(c4cccc(Cl)c4)CC3)c12	.	16µM*	?	.	.	.
Cc1ccc(CNC(=O)CCCCCNC(=O)N2CCn3c2nc2ccccc23)cc1	26%	?	18µM*	0	-3%	?
O=C(c1cncs1)N(Cc1cc2cc3c(cc2nc1N1CCOCC1)CCC3)CC1CCCO1 (stereo unspecified)	.	-12%	-6%[9.04 µM]	.	.	.
Cc1c(NC(=O)CSc2ccc3ccccc3n2)c(=O)n(-c2ccccc2)n1C	-18%	13%	14%	-30	-1%	?
SMILES	SW480 rereplic	DT40 TDP1 no CPT	TDP1 cell CPT	IL-1B inflam inh	MCF10A rerep	Chronic BCR inh
CCS(=O)(=O)N1CCC(C(=O)NC2CCCCC2)CC1	-5%	2%	-11%	12	?	0%
COC(=O)c1cc(C)nc2c1c(C)nn2-c1ccccc1	-1%	-1%	-1%	13	9%	-3%
Cn1cc(S(=O)(=O)N2CCOCC2)cc1C(=O)Nc1ccc(Cl)c(C(F)(F)F)c1	.	23µM*	?	.	.	.
CC(C)Oc1cccc(NC(=O)C2CCN(S(=O)(=O)Cc3ccccc3)CC2)c1	.	?	13µM*	.	.	.
Cc1ccc(C)c(C2NC(=O)c3ccccc3N2)c1 (stereo unspecified)	7.3µM*	0.58µM*	0.73µM*	10	2.3µM*	?
COc1cc2c(cc1OC)-c1cc(OCCN3CCOCC3)nc(=O)n1CC2	-1%	?	23µM*	20	1%	3%
O=C(NCc1ccccc1)C(c1cccnc1)N(C(=O)c1csnn1)c1ccccc1 (stereo unspecified)	0%	-3%	1%	-9	0%	-10%
COc1cccc(CNC(=O)[C@@H]2CCCN2C(=O)[C@@H]2CCCN2S(=O)(=O)c2ccc(OC)c(C)c2)c1	.	?	?	57	.	.
CCOc1ccc(NC(=O)c2ccco2)cc1	-2%	-27%	-23%	-21	6%	?
O=C(COc1ccc(Cl)cc1)c1ccc(O)cc1O	0%	?	5%	-67*	9%	-8%
